The text below walks through data of ChEMBL document CHEMBL1961873, “Compounds: GSK PKIS; Assays: Nanosyn kinase panel” (2012).

Test [1] addresses Serine/threonine-protein kinase MRCK alpha (Homo sapiens) (UniProt Q5VT25). The settings on record: at 0.1 µM.
For test [2] the target is unchanged. The following applies: at 1 µM.
Test [3] deals with Serine/threonine-protein kinase MRCK beta (Homo sapiens) (UniProt Q9Y5S2). The following applies: at 0.1 µM.
Test [4] shares this target. The following applies: at 1 µM.
Test [5] has as its target Ribosomal protein S6 kinase alpha-5 (Homo sapiens) (UniProt O75582). The following applies: at 0.1 µM.
Test [6] shares this target. The settings on record: at 1 µM.
Test [7] addresses Ribosomal protein S6 kinase alpha-4 (Homo sapiens) (UniProt O75676). The settings on record: at 0.1 µM.
For test [8] the target is unchanged. The settings on record: at 1 µM.
Test [9] concerns the target Ribosomal protein S6 kinase beta-1 (Homo sapiens) (UniProt P23443). The settings on record: at 0.1 µM.
For test [10] the target is unchanged. The following applies: at 1 µM.
Test [11] addresses T1, 3-phosphoinositide-dependent protein kinase 1 (Homo sapiens) (UniProt O15530).
T1 sequence (whole entry): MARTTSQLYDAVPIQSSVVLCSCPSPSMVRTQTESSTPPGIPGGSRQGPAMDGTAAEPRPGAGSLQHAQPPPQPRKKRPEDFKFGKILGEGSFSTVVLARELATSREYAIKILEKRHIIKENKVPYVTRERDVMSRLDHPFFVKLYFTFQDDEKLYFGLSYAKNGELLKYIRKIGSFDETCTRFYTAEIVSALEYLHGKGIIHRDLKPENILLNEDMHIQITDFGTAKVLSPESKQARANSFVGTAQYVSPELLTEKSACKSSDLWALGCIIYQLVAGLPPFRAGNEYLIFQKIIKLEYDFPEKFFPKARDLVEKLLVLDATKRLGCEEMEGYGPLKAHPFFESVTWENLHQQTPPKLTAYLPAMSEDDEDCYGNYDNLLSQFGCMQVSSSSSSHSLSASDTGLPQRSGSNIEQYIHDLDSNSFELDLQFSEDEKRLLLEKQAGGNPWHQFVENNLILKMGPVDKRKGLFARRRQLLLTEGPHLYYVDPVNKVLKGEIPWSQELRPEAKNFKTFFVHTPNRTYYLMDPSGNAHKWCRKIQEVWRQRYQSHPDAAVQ
The settings on record: at 0.1 µM.

Test [12] concerns the target cAMP-dependent protein kinase catalytic subunit alpha (Homo sapiens) (UniProt P17612). The settings on record: at 0.1 µM.
Test [13] shares this target. The following applies: at 1 µM.
Test [14] has as its target Protein kinase C alpha type (Homo sapiens) (UniProt P17252). The following applies: at 0.1 µM.
For test [15] the target is unchanged. The settings on record: at 1 µM.
Test [16] concerns the target Protein kinase C beta type (Homo sapiens) (UniProt P05771). The settings on record: at 0.1 µM.
Test [17] shares this target. The settings on record: at 1 µM.
The target of test [18] is Protein kinase C eta type (Homo sapiens) (UniProt P24723). The following applies: at 0.1 µM.
Sequence of Protein kinase C eta type (Homo sapiens) (P24723 whole entry): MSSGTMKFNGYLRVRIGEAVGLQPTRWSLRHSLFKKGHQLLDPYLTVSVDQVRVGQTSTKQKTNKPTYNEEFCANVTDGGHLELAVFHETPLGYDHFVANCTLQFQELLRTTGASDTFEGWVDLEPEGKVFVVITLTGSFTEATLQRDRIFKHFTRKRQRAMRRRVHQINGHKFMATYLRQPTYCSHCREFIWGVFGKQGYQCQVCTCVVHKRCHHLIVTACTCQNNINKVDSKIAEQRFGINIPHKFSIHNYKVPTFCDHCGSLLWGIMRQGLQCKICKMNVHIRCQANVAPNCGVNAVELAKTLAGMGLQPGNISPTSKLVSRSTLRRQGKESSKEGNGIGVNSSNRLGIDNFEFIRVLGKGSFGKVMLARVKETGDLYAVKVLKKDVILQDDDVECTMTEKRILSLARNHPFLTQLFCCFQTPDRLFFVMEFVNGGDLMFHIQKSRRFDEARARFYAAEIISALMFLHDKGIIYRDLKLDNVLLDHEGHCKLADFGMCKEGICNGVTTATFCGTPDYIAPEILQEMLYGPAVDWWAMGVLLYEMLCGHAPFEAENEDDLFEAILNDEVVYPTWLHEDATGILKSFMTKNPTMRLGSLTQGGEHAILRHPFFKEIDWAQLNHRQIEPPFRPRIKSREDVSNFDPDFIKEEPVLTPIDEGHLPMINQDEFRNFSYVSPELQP
Test [19] has the same target. The following applies: at 1 µM.
The target in test [20] is Protein kinase C gamma type (Homo sapiens) (UniProt P05129). The following applies: at 0.1 µM.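 Note: values are mean percent inhibition of PKC gamma.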

Sequence of Serine/threonine-protein kinase MRCK alpha (Homo sapiens) (Q5VT25 whole entry): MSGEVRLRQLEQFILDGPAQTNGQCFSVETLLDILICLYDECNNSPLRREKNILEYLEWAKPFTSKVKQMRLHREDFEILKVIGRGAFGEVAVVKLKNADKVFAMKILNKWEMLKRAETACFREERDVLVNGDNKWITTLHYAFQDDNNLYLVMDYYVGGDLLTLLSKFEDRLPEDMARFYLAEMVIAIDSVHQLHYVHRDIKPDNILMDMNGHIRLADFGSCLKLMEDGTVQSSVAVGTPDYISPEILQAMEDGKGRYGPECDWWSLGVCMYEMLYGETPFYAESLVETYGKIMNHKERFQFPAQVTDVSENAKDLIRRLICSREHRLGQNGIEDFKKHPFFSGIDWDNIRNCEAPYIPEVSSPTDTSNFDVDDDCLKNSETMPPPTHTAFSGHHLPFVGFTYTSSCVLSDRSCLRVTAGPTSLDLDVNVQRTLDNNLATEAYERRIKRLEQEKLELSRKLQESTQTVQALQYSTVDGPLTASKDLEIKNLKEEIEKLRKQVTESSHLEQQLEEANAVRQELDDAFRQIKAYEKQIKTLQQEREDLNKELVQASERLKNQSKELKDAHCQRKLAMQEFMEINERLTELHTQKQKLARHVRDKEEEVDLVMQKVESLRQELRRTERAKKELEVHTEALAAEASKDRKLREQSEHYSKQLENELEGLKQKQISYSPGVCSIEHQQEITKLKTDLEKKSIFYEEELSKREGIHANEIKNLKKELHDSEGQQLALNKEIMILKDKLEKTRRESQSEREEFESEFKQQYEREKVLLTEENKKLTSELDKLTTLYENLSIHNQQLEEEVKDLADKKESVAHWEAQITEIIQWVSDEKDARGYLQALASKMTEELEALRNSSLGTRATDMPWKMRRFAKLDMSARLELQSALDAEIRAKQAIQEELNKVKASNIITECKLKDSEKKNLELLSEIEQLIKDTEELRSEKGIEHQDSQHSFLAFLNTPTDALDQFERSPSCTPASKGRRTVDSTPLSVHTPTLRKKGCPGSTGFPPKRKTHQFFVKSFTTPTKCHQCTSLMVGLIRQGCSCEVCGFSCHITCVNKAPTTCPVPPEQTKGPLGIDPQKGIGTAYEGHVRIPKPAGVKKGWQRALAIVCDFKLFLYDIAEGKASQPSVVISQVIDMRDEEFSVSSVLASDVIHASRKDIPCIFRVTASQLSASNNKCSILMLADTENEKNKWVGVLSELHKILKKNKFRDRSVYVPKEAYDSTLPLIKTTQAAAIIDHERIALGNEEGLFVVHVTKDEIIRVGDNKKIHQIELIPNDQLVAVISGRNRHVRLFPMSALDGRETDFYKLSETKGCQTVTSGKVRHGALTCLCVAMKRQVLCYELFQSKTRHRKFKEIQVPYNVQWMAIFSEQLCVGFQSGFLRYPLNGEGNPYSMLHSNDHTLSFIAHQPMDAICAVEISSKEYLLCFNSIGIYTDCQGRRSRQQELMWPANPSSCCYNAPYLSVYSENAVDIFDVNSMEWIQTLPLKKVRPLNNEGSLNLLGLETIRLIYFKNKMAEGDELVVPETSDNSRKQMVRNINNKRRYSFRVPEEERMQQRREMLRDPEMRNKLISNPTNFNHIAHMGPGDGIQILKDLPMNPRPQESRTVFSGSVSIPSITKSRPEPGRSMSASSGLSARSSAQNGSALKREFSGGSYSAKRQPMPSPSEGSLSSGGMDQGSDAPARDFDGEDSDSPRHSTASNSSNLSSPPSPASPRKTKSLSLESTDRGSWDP
Sequence of Serine/threonine-protein kinase MRCK beta (Homo sapiens) (Q9Y5S2 whole entry): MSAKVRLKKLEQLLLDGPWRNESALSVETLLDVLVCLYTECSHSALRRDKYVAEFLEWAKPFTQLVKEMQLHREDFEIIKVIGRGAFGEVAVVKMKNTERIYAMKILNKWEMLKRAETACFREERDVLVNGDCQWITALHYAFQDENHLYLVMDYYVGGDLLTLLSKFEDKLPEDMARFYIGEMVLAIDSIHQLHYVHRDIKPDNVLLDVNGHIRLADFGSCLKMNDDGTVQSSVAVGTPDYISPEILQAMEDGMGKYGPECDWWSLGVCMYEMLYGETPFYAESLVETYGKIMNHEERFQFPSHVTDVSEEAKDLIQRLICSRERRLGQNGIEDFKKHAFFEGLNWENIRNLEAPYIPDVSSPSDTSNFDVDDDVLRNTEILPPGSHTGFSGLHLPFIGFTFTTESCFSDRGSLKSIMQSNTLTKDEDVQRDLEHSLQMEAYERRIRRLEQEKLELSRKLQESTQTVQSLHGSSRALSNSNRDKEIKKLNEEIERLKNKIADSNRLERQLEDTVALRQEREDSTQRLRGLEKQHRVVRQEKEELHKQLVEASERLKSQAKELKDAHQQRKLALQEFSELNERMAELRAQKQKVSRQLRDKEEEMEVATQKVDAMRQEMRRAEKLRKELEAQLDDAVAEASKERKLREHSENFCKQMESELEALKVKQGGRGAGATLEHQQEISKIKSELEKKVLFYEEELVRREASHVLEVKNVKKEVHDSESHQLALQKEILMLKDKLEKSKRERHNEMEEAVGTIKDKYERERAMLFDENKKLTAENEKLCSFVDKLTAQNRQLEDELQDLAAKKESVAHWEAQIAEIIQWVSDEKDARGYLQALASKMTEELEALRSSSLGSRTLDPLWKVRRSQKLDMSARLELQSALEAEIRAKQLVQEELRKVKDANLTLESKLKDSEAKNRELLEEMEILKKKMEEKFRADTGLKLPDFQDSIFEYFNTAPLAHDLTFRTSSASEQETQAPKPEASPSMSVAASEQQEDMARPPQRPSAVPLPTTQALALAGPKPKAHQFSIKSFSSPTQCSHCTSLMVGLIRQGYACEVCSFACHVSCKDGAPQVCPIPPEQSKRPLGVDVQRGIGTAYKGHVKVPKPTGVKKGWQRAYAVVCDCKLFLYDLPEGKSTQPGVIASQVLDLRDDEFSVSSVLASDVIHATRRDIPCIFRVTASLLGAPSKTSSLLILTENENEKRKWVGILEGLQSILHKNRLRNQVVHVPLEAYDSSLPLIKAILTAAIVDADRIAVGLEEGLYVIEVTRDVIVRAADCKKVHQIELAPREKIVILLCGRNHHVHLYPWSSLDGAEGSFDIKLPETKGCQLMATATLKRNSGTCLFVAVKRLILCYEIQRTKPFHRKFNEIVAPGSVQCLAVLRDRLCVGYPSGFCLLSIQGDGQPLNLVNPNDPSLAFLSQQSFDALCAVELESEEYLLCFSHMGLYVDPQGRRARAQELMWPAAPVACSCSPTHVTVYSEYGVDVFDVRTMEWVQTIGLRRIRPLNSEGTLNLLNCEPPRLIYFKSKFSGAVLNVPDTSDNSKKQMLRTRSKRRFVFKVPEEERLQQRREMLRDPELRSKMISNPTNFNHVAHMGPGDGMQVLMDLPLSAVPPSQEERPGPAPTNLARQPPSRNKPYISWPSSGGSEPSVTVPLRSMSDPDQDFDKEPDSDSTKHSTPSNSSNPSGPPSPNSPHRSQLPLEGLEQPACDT
Sequence of Ribosomal protein S6 kinase alpha-4 (Homo sapiens) (O75676 whole entry, looked up): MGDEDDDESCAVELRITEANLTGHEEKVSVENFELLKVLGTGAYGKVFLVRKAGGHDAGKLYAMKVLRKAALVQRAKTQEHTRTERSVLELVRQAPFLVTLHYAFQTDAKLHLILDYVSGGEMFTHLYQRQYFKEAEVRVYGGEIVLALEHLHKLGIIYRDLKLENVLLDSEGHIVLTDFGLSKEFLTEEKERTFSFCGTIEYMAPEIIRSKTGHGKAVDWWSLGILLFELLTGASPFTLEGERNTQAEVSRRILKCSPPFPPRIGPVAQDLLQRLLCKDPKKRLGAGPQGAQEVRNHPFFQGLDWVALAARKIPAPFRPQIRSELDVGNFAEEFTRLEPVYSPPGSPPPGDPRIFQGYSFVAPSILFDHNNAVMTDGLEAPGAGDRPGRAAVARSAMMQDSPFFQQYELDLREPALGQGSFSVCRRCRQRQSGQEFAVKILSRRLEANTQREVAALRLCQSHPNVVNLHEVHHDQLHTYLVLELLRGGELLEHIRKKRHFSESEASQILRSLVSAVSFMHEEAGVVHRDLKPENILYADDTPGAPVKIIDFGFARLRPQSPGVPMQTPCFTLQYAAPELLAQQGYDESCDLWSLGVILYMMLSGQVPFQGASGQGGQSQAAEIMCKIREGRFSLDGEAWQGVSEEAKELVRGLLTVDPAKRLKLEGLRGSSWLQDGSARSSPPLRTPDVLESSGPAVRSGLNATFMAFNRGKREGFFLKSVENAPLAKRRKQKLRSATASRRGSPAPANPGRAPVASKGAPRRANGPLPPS

As usually defined, the inhibition is the drop in the measured response relative to a control, in per cent. Regarding `CS(=O)(=O)CCNCc1nc(-c2ccc3ncnc(Nc4ccc(OCc5cccc(C(F)(F)F)c5)cc4)c3c2)cs1`, the inhibition is 4.26% in test [1]; 2.95% in test [2]; -0.6% in [3]; 0.82% in test [4]; 0.64% in test [5]; 1.57% in [6]. Besides, the inhibition in [7] was determined as 1.54%; in test [8] it was 2.66%; in test [9] it was 1.22%; in test [10], 1.83%; in [11] it was 0.07%; in test [12], 1.46%. The inhibition in [13] was 0.51%; in test [14], -0.15%; in test [15], -0.72%; in [16], 0.26%; in test [17], 1.43%; in test [18], 3.05%. Further, the inhibition in [19] was found to be 2.2%; in test [20] it was 0.96%.
Regarding `NS(=O)(=O)c1ccc(NC=C2C(=O)Nc3ccc4ncsc4c32)cc1`, the inhibition came out at 3.96% in test [1]; 20.5% in [2]; 5.03% in test [3]; 15.4% in test [4]; 11% in test [5]; 23.1% in [6]. Also, the inhibition worked out at 28.8% in test [7]; 63.9% in [8]; 5.33% in test [9]; 25.6% in test [10]; 30.1% in [11]; 2.64% in test [12]. For the same molecule, the inhibition came to 11.8% in test [13]; 1.14% in test [14]; 8.8% in test [15]; 0.12% in test [16]; 2.75% in [17]; 6.21% in test [18]. Besides, the inhibition was 4.18% in test [19] and 3.84% in test [20].
Regarding `COC(=O)c1cncc(/C=C/c2c(C)cc(O)cc2C)c1`, the inhibition in test [1] was -0.75%; in test [2], 4.85%; in [3], -0.09%; in [4] it was 0.48%; in [5], 3.93%; in test [6], 4.33%. Moreover, the inhibition in test [7] was 2.57%; in test [8], 3.67%; in test [9], 1.37%; in test [10], 1.04%; in test [11], -0.19%; in [12], 1.8%. Further, the inhibition in test [13] came to 2.3%; in test [14], 0.98%; in test [15] it was 1.39%; in test [16] it was 0.78%; in test [17], 2.09%; in [18], 4.57%. The inhibition in test [19] amounted to 5.34%; in [20] it was 6.64%.
As to `NC(=O)c1sc(-n2cnc3ccccc32)cc1OCc1ccccc1Br`, the inhibition in [1] is 1.73%; in test [2], 4.94%; in test [3], -1.16%; in test [4], 0.28%; in [5], 8.61%; in test [6] it was 10%. Besides, the inhibition in [7] came to 2.12%; in test [8], 4.72%; in test [9], 1.52%; in test [10], 4.06%; in test [11], 1.27%; in test [12], 1.4%. Also, the inhibition in [13] is 4.48%; in test [14], 1.58%; in test [15] it was 2.92%; in test [16], -0.55%; in test [17], 0.73%; in [18] it was 5.09%. For the same molecule, the inhibition in [19] came to 2.7%; in test [20], 1.38%.
On to `CCOc1nccc2c1nc(-c1nonc1N)n2CC`, for which the inhibition in [1] was 2.25%; in test [2] it was 5.56%; in [3], 1.28%; in [4], 2.92%; in test [5], 13.2%; in test [6], 45.4%. The inhibition came to 6.75% in test [7]; 27.6% in test [8]; 13.4% in test [9]; 56.5% in test [10]; 1.85% in test [11]; 3.12% in test [12]. Also, the inhibition is 9.17% in [13]; -0.03% in test [14]; 1.03% in test [15]; 11.6% in test [16]; 39.7% in [17]; 7.44% in test [18]. Moreover, the inhibition in [19] stood at 24.1%; in test [20], 3.01%.
With `COc1cc(/C=N/Nc2ncnc3c2cnn3C(C)C)ccc1O`, the inhibition in test [1] was 0%; in test [2] it was 0.03%; in test [3], 0.84%; in [4], 0.35%; in test [5], 2.8%; in test [6] it was 3.54%. For the same molecule, the inhibition in test [7] came out at 2.2%; in test [8] it was 1.83%; in test [9], 1.17%; in test [10], 2.21%; in test [11], 5.59%; in [12], 1.05%. Moreover, the inhibition in test [13] worked out at 3.87%; in [14], 0.6%; in [15], 2.74%; in [16], 0.72%; in test [17], 3.01%; in test [18], 0.82%. Moreover, the figures for the inhibition in [19] and in test [20] were 3.21% and -1.82%, respectively.
